# Experimental data as given in PubChem BioAssay AID1347426 (Functional Genomics Laboratory (NCATS/FGL), 2020).
# Hit rate of the full screen: of about 31,000 sequences, about 1,400 (4.5%) were called active. Shown is part of a subset that was picked to be rich in actives. A number with no mark means an inactive call.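 How the source made its calls: active means median seed-adjusted z-score above 1 or below -1; inactive means the rest.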
# Assay: Novel Modifiers of Survival Motor Neuron (SMN) Protein: Gene Identification via Genome-wide siRNA Screen;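 further: luminescence tracks full-length SMN protein made from the SMN2 reporter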
# Details: HEK293T SMN2-luciferase reporter, siRNA knockdown, 72 h; actives lie on both sides
# In short: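 Genome-wide siRNA screen (10418 genes, 3 siRNAs each, 1 pmol per well) by reverse transfection in HEK293T cells stably carrying an SMN2-luciferase reporter; luminescence after 72 hours, normalized to negative-control siRNA, log10-transformed, MAD-scored.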
row,Sequence,median seed-adjusted z-score
1,GAUACAGUCUACGCAGUUATT against ATPAF1,0.393
2,UCAAGCAUGUGGUCCUGUATT against AIP,0.529
3,GGUUGACAAAUGCAGGAUATT against RIOK2,-0.16
4,CAAUAUUAGUUGCUGUAUATT against PPAP2A,0
5,AGUAAUAGUUCAAACCUUUTT against ZNF664,1.08 (active)
6,GGUGAAUAUUUAUCGUCUATT against CHD1,-1.03 (active)
7,GCACUUACGAUGACCGGCATT against TNFAIP1,0.0766
8,GGACUUUGGUGUGAAUGAATT against ANXA1,-0.114
9,GAUCUGAGCUUGUACAGAATT against PSMC2,-1.96 (active)
10,GGCCUACAACGAAAGUGAATT against CAMKK1,0
11,CAACCUUGCGGCAUGCAAATT against PRSSL1,-0.221
12,GGAGACUAGUGGUGGGAUATT against CCL16,-0.308
13,GAUAAAAGGUUACAAACGATT against HIF1AN,-0.0315
14,GAGGGACCAUAGUAGAUCATT against CPSF6,-2.38 (active)
15,GUAUAGAUCUCUAUUUCUATT against COPZ1,-1.02 (active)
16,GGAGAUACAUCACCGAGAATT against ELMO3,-0.0898
17,GGAUGAGGUCUUCACCAAATT against NENF,-0.778
18,GGGAAGAUCCUGUACAUCUTT against PER2,-0.113
19,GGUCGAAGCUGUGCAAGGATT against TPPP,-0.16
20,CCCUCUAACUGCUCGGAUATT against DNASE2,-1.23 (active)
21,UGUUAAGCUUCAUCAGUAUTT against MRGPRX1,-0.188
22,ACUAGCCUGUGGAGCAAGATT against HBE1,-0.425

row,Sequence,median seed-adjusted z-score
1,GAACUAUGGUGCUACUGGATT against ZNF449,0.178
2,GCACGACUGUUACUGGACUTT against POLRMT,0.0812
3,UCACGUAGAGUCAUAUUUATT against HNRPA1P4,-0.906
4,CCAGAAACGUACACCUGAUTT against COX7B,-1.16 (active)
5,GCAUGAACUGAAACCCAAUTT against SMURF1,-1.4 (active)
6,GGGACAAGUUCGUCAUCUUTT against CRYAA,-1.03 (active)
7,CUUUGUCUAUGUCACCAUUTT against IMP5,0.559
8,AGUUCAUCGAUGACAUGGATT against COL6A2,0.0119
9,GAAUAAAAACGACCUCUUUTT against LZTR1,0.293
10,CACGAGGAGUGGACAAUAUTT against UCK1,-0.599
11,GCCCAACAAGUGUACGUUUTT against GLIS3,-0.00906
12,GGCAAAUGGUUGAGACUGATT against YWHAE,1.38 (active)
13,GCAGCAUAAUGAAACGUGATT against ARPM1,-0.0251
14,CGAGAAAUCCCACAAGCGATT against NOVA2,0
15,GCAUGGUACUCUAUAGUCUTT against FAT4,-0.363
16,CCGACUACUCCAACGAGAATT against MASP2,-0.137
17,GUUCCAUCUUGAUCGAGUATT against RASSF9,0.314
18,CAUCCAGUCUGUAUACGAATT against ACLY,0.478
19,GGUAAAGAAUUCUCCGGAATT against FUS,0.92
20,GGAACUACCAUGCAGGCUATT against ATP6V0B,0
21,ACCGCUUCAUGUCUGCGUATT against SF3A2,-1.7 (active)
22,CAUGGAACAUUGUGAGAAATT against RPS6KB1,1.4 (active)

row,Sequence,median seed-adjusted z-score
1,CUAUCCACCAUACAUUUCATT against NTM,0
2,GUUGAUAAGUUUUACCGAUTT against ADAM19,0.0996
3,GACAUCGCAUGGUACAAGATT against NFASC,0.594
4,CCAAUCUGGUGACGAUUUATT against SP110,-0.788
5,GAGAGAUAUUGAUCGACUUTT against ARG2,-0.796
6,GGAAUGGACUCAGUGAUCATT against PFTK1,0.088
7,GCCUGACCAUCUCCAUUGUTT against USH1C,-0.164
8,GAAUGAUCGUGAUCCUCGUTT against AHCTF1,-0.501
9,CUCUAUGAAUAUUGUAUUATT against BUD31,0.0554
10,GUACAAGAGAUAAUGCAAATT against TFPI,-0.0076
11,CCGGAGAUGGAUGAAUCUATT against ICAM5,-1 (active)
12,UCCCAGUUCUGAUACAUAUTT against SAE1,0.831
13,CGCUCACUGUUCUUCGGCUTT against RAD9A,-0.0564
14,GAGAGAAUCAUUACGAAAATT against MTMR2,0.495
15,GAGUCACAUUUGAGGUUCATT against CSF2RA,-0.227
16,GGAACUUUUUCGUCGGUAUTT against RNGTT,-1.55 (active)
17,GCAAGUACCUGAGAACGGATT against APOB,-0.0862
18,CGCUACCUGUCCCUGUAUATT against GPR6,0
19,CAGUAUCCAUGGUGAUCUATT against ZP2,0.0455
20,CCAUCCUGGAAAUACCCUATT against SERPINA12,-0.382
21,GGAACAAACCCUUAGCUAATT against SLITRK1,0.215
22,GGGUGAUCUUGAUACUGCATT against TOP2B,0.225

row,Sequence,median seed-adjusted z-score
1,GAUGCUACUUUAGAAUUAATT against GNPDA2,-0.422
2,GAUCUCAAAUCAGAGUUAATT against ANXA7,0.671
3,GGAGUGAAGACUUCGAGAATT against KCNN2,-0.0251
4,CCAUGACAACUUUCACUGATT against AGFG2,-0.289
5,GUAUAUGACUGUACACUCATT against AGPAT4,0.149
6,GCGAGUGUCUUGAAGUAUATT against PLAA,-0.192
7,CUUUAUGACUUAGAGUUAATT against BAAT,0.641
8,CCACGUACCCUUCAUCAAATT against KIF11,-0.381
9,GAAAGACGAGCUUUACCUATT against GSK3A,0.248
10,GGCUUUGAAUUCAAUCUAUTT against GPR149,-0.186
11,GCUCCAGUCUCACUAAACATT against ZNF552,0.437
12,CCAACCUUCUGAAUACGUUTT against GPR126,-0.243
13,CCAUCGGAAUCUUGACGAATT against MX1,-1.49 (active)
14,GCAUCGGCAUUGAAGGCUUTT against ALOX15B,0.156
15,UGAGUUGCCCUGAUUUGAATT against AIF1,-0.0293
16,GGAAAACUCGUGUCCAUCATT against FARP1,-0.487
17,CUCUGGGAGUCACGACUUUTT against GPR37L1,-0.0348
18,CCCAGACAAAUUACCUAUATT against CAD,2.37 (active)
19,GAGUCAACAAUGGACAUUUTT against KLHL1,0.067
20,GUAGCACAGAGGAUUAAAATT against TTC33,0.104
21,GCAUUUGAGCAUGAAAAUATT against VPS29,-0.408
22,CUACAAAAGUUUUUCCAGATT against COX7A2L,0

row,Sequence,median seed-adjusted z-score
1,CAAUGUUCCUCUACCUCUATT against MAL2,-0.604
2,GGUGAAUACUUCCGGUACATT against SULT2B1,0
3,GAUUACCCUUAGAUCAUAUTT against NARG1,-1.02 (active)
4,GUACAGACCUGAGAAUUCUTT against CTSL2,-1.04 (active)
5,CUCUUUGACCGGUUGCUCATT against EGLN2,-0.349
6,CGACAUCUCACUCAUGAAATT against SF3A3,-2.1 (active)
7,GGACGUGGACCAUUACUGUTT against LITAF,0.0771
8,GAAGAGAUGUUCAACUGCATT against RAB35,0.317
9,GGAAUGGUUUAAAAUAGAATT against NUDT3,0.674
10,CACGAAAACUUACCCAGAATT against DGUOK,0.0168
11,GGCACUAUUUCCAAUGGAATT against ADAMTS12,-0.0721
12,CGUCAGCUAUGUAAUGUUUTT against SLC22A7,-0.387
13,CGAACGAAGAAGAGCCGAATT against NFATC2,0.183
14,GGAUGCACUUCUAAACUCATT against AKR1D1,0.211
15,GGAAAACGGCAUUGCAGAATT against SLC23A2,-0.0585
16,AGUGGAUUGUAGACAUGGATT against UBE2W,-0.655
17,CCAUGUUUGAACAAGCCCATT against MYL7,-1.21 (active)
18,CCACCUACAGAGUGUCCUATT against EMID2,0.0465
19,GCUGCUAUCAGUGAACGGATT against LIN7A,-1.39 (active)
20,GGAAGAACGUGUAACCGAATT against RDX,0.123
21,GGUUCGAGGUAAACCCUAATT against CTPS2,1.08 (active)
